# From PubChem
# AmpC no deterg: blocks E. coli AmpC beta-lactamase in detergent-free assay. P00811. AmpC nitrocefin hydrolysis, absorbance 480 nm, 0.0001% Triton. Potency, µM (series often up to 57.1 µM), inactives show at the top dose activity change, negative = inhibition, actives largely listed as inhibitors. 330,000 tested, 0.52% active. AID 485341;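 note: plate controls were no compound for no effect and no enzyme for full effect; nearly all actives have a fitted effect of over 20% in size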
# Target sequence (P00811 whole entry, looked up): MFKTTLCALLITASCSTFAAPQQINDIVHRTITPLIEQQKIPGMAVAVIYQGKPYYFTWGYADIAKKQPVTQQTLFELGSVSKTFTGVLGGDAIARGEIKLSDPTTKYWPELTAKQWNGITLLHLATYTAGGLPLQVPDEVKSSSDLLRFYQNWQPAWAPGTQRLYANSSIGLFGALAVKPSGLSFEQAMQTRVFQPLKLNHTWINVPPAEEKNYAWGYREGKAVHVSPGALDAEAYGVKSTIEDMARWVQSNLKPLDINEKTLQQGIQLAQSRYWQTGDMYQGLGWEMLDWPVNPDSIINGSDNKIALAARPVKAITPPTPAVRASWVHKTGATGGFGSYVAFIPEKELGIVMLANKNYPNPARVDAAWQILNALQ
#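 20 mM phosphate pH 7.0 + 0.01% (detergent screen) or 0.0001% Triton X-100; 5.3 nM AmpC reagent; cpd preinc 15 min RT; nitrocefin (800 uM stock) to start; A480 q20 s × 4 min; Activity was normalised to no-enzyme and no-compound control wells.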
# AmpC inh detg: AmpC beta-lactamase inhibition with detergent present; P00811; Potency, µM (doses to about 114 µM), without a hit: top-dose activity change, negative = inhibition, usual class: inhibitors; 370,000 tested, 0.041% active; AID 485294; AmpC hydrolysis of nitrocefin, absorbance 480 nm, 0.01% Triton;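 note: 0% = no-compound wells and -100% = no-enzyme wells; nearly all actives have a fitted effect of over 25% in size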
#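 AmpC (5.3 nM in the dispensed reagent) in 20 mM phosphate pH 7.0 with 0.01% (detergent screen) or 0.0001% Triton X-100 was preincubated with compounds for 15 min at room temperature. Nitrocefin was then added from an 800 uM solution, and hydrolysis was followed at 480 nm.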
# Sm TGR block: S. mansoni TGR enzyme inhibition; Q962Y6; purified TGR, DTNB reduction, TNB absorbance 405 nm; Potency, µM (top dose mostly 114 µM), inactives show at the top dose activity change, negative = inhibition, actives largely listed as inhibitors; 360,000 tested, 3% active; note: nearly all actives have a fitted effect of over 60% in size
#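 TGR 20 nM + NADPH 100 uM (dispensed conc.), cpd preinc 15 min RT; start with NADPH (500 uM addition) then DTNB (15 mM addition). Kinetic TNB absorbance, 405 nm filter. Four-parameter Hill fit across titration.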
# Active calls of the source: *; ? = inconclusive; . = no result given; [ ] = another dose, or the depositor's remark. Only some compounds are listed: those with a hit (about 3.3% of all), similar ones and a draw of the others. Calls come from the whole dose curve; as a rule, active = well fitted curve in the direction sought with a large enough effect; inconclusive = small, poorly fitted or top-dose-only effect, or another doubt; inactive = no such curve, though single readings can be large; an effect the other way counts as inactive or inconclusive. Unless noted, % is set by controls: 0 for no effect and ±100 for the full control effect; potency is the fitted concentration of half-maximal effect.
SMILES,AmpC no deterg,AmpC inh detg,Sm TGR block
Nc1ccc(Oc2c(Cl)cccc2Cl)nc1,-20.2%,-7.1%,?
CC(C)Oc1ccc(CNC(=O)C2=Cc3ccccc3OC2)cc1,.,8.6%,7.5%
COc1ccc(N2C(=O)CC(NC3CCCCNC3=O)C2=O)cc1 (configuration not stated),-11.4%,0.6%,20µM*
CC(C)OCCCNC(=O)c1cn(C)c2ccc(S(=O)(=O)N3CCCCCC3)cc2c1=O,.,0.8%,4.5%
CCOC(=O)c1cccc(NC(=O)CN2C(=O)CC(C)(C)Sc3ccccc32)c1,.,-7.1%,-4.2%
N#Cc1cc([N+](=O)[O-])c(-n2nnc3ccccc32)c([N+](=O)[O-])c1,-13.2%,0.6%,14.1µM*
Cc1csc(CNc2ncnc3ccc(-c4ccco4)cc23)c1,-0.8%,-1.4%,-13.0%
CC1(c2nnc(Cc3ccccc3)o2)CC(c2cccc([N+](=O)[O-])c2)=NO1 (configuration not stated),-8.0%,-9.5%,44.7µM*
O=S(=O)(Nc1nc2ccccc2nc1NCc1ccco1)c1ccc(Cl)cc1,-14.5%,-1.7%,0.0%
Cc1cccc(CSc2nc(=O)c3c(n2C)NC(=O)CC3c2cc(F)cc(F)c2)c1 (configuration not stated),.,-3.1%,0.1%
CC(=O)/C=N/Nc1ccccc1,-9.9%,?,-29.8%
CN1CCN(C(c2ccc(F)cc2)c2sc3nc(-c4ccco4)nn3c2O)CC1 (configuration not stated),.,1.5%,-1.5%
COc1ccc(OC)c(CNS(=O)(=O)c2ccc3c(c2)oc(=O)n3C)c1,.,6.6%,8.3%
COC(=O)Cc1c(C)c2ccc3c(c2oc1=O)CN(Cc1ccc(Cl)cc1)CO3,.,14.5%,-0.9%
COc1ccc(C2=NN(CC(=O)NCCc3ccccc3)C(=O)CC2)cc1,.,1.6%,-7.8%
CCCCn1c(C(C)NC(=O)COC)nc2ccccc21 (configuration not stated),-9.6%,0.1%,-2.5%
Cc1cc(C)cc(C(=O)N2CC(=O)Nc3ccc(C)cc3C2c2ccccc2)c1 (configuration not stated),.,-1.3%,7.7%
CCCCCn1c(CNC(=O)CCC)nc2ccccc21,19.2%,?,-0.2%
Cc1cc(O)c(CN(C)C)c2c1C(=O)/C(=C/c1ccco1)O2,-3.5%,-0.2%,3.98µM*
Cc1nc2nc(-c3ccco3)nn2c(C)c1Cl,-16.9%,-9.8%,22.4µM*
O=C(CSc1nnc(-c2cccnc2)n1Cc1ccccc1)NCc1ccco1,38.7%,?,12.6µM*
NC(=O)CCn1c(C(=O)c2cc(Cl)c(N)c(Cl)c2)c2ccccc2[n+]1[O-],-8.2%,1.2%,4.2%
Cc1ccc(S(=O)(=O)c2[nH]c(-c3ccccc3)nc2SC(C)C(=O)O)cc1 (configuration not stated),.,2.6%,2.7%
COc1ccc(CC(=O)n2[nH]c(=O)ccc2=O)cc1OC,-21.0%,?,0.562µM*
C=CCn1c(SCC(=O)NCCOC)nc2scc(-c3ccco3)c2c1=O,15.6%,-14.2%,17.8µM*
SMILES,AmpC no deterg,AmpC inh detg,Sm TGR block
COC(=O)c1ccc(N2C(=O)CC(N(C)CCc3ccc(OC)c(OC)c3)C2=O)cc1 (configuration not stated),70.9%,-3.1%,22.4µM*
C=CCN(c1ccccc1)S(=O)(=O)c1cccc(C(=O)Nc2nc3ccccc3[nH]2)c1,10µM*,-12.1%,-8.3%
CCCN(CCC)CCCNC(=O)C1CCN(S(=O)(=O)CC)CC1,.,-4.4%,-8.2%
CCn1cc(C(=O)NCCc2ccc(OC)c(OC)c2)c(=O)c2cc(S(=O)(=O)N3CCc4ccccc4C3)ccc21,.,-1.1%,0.6%
CCC(=O)N1CCc2cc(S(=O)(=O)NCCC(=O)Nc3ccc(OC)c(Cl)c3)ccc21,.,-1.6%,2.4%
Cn1ccnc1C(O)c1cc(C(C)(C)C)c(O)c(C(C)(C)C)c1 (configuration not stated),20.6%,-12.5%,17.8µM*
O=C(C[n+]1ccncc1)c1ccccc1,3.3%,?,35.5µM*
C=CCn1c(SCC(=O)NCc2ccc3c(c2)OCO3)nnc1-c1cccnc1,-8.5%,-5.7%,-1.1%
CCN1C(C(=O)c2ccccc2)=C(OC(=O)COc2ccc(OC)cc2)c2ccccc2S1(=O)=O,.,12.2%,11.2µM*
Oc1c(Cl)cc(CN2CCCCC2)c2cccnc12,-13.5%,1.1%,4.47µM*
CCc1ccccc1NC(=O)CSc1nnc(-c2ccc(OC)cc2)s1,.,2.7%,0.7%
CC(C)(C)OC(=O)N1CCC(c2c(C(=O)NCc3cccc(Cl)c3)cnn2-c2ccc(F)cc2)CC1,.,12.8%,-4.6%
COc1ccc(NS(=O)(=O)c2ccc3c(c2)CC(C)N3C(C)=O)c(OC)c1 (configuration not stated),.,9.8%,-1.4%
Cc1ccccc1NC(=O)Cn1cc(C(=O)c2ccco2)c2ccccc21,.,2.9%,-0.4%
CCOc1ccc(/C=N/NC(=O)c2c(C)n(C)c3ccc(OC)cc23)cc1,31.6µM*,-2.5%,-8.2%
CCn1ncc([C@@H]2C[C@H]3CN(Cc4cccc(Cl)c4)C(=O)[C@]34CCCN24)c1C,35.2%,5.3%,-25.1%
COc1ccc(C(=O)CCN2CCCC(C)C2)cc1 (configuration not stated),3.3%,-2.6%,0.282µM*
COc1ccccc1/C=C/c1nc(C#N)c(NCc2ccccc2)o1,.,20.5%,2.3%
COc1cccc(CNC(=O)c2sc3nc(C)cc(C)c3c2-n2cccc2)c1OC,.,2.4%,-5.2%
CCC(=O)Nc1ccc(N2CCCCC2)c(C(=O)Nc2ccc(OC)cc2)c1,-11.9%,-1.2%,-10.1%
O=C(NC1CCCCC1)C(c1ccncc1)N(Cc1ccccc1)C(=O)c1ccc(-c2ccccc2)[nH]1 (configuration not stated),73.3%,-2.8%,-2.8%
COc1ccc(OC)c(S(=O)(=O)Nc2cccc(-c3ccc(N4CCCCC4)nn3)c2)c1,.,11.1%,2.0%
CCOC(=O)CCCCC(=O)c1[nH]c(=O)[nH]c1Cn1cnc2ccccc21,-50.3%,-13.6%,15.8µM*
CCOc1ccc(C(O)c2nccn2Cc2ccccc2)cc1 (configuration not stated),4.6%,-7.2%,11.3%
CCOc1ccc(-c2nc(SC(C(C)=O)C(=O)N(C)C)c3c(=O)n(C)c(=O)n(C)c3n2)cc1 (configuration not stated),.,16.8%,4.1%
O=C(COC(=O)c1ccc([N+](=O)[O-])o1)NCc1ccccc1,-22.9%,.,.
O=C(c1cccc(S(=O)(=O)N2CCc3ccccc32)c1)N1CCN(c2ccccc2)CC1,25.0%,-6.6%,39.8µM*
CCSc1ncc(Cl)c(C(=O)N(Cc2ccccc2Cl)C2CCS(=O)(=O)C2)n1 (configuration not stated),.,17.1%,6.3%
